Measurements reported in the supplement of paper PMC3334620.
The full ranking holds about 33,000 sequences; the median of “E-score (-0.5 to 0.5)” is about -0.0034, and the highest 2% start at about 0.25. The entries come from a sample that favours the highest values as a whole.

Target: T1, Yap3 (UniProt P38749)
T1 sequence: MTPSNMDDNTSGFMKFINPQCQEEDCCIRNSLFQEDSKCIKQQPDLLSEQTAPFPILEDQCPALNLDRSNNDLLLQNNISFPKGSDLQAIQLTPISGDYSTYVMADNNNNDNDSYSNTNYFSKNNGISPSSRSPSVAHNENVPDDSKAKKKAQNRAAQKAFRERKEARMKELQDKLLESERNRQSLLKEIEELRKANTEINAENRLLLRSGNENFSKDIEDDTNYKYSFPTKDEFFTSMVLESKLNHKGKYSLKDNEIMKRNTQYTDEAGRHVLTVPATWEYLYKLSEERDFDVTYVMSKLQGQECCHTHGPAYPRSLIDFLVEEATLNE
Assay: PBM E-score (8-mer binding enrichment) (E-score (-0.5 to 0.5)); higher = stronger / more preferred TF binding
Details: protein concentration: 100 nM; construct: GST-full length
Procedure: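 Universal 'all 10-mer' protein binding microarrays (Agilent AMADID 015681) probed with GST-tagged S. cerevisiae TFs (full-length or DBD) made by in vitro transcription/translation (PURExpress), about 100-200 nM. Bound TF was detected with fluorescent anti-GST. Each ungapped 8-mer (which stands for itself and its reverse complement) is scored by the PBM enrichment score (E-score), a modified Wilcoxon-Mann-Whitney statistic from -0.5 to +0.5, computed with the Universal PBM Analysis Suite. Scale: above 0.35 generally sequence-specific binding.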

Sequence | PBM E-score
AAAGTATA | 0.235
GATACAAA | 0.162
ATTAAATA | 0.268
GTGAGCTA | 0.0321
ACCAGAGG | -0.119
CATGATAA | 0.255
ATACATAA | 0.285
ACAGACGC | -0.168
ATAGGTTA | 0.0929
GAATGTAA | 0.221
CAAGGATG | -0.0177
CACTACTG | 0.0352
ACATTTAA | 0.221
CGCCAACC | -0.193
ATTAGATG | 0.261
GCTCCAGC | -0.037
GTAGCCGA | -0.114
ATATGAGA | 0.196
AACTTTAA | 0.234
CAAAGATA | 0.0838
AAATATAT | 0.285
AATTATTA | 0.311
CGTAATGC | 0.203
GGCTCTGA | -0.03
AATATGGA | 0.123

Sequence | PBM E-score
GTTATGTA | 0.151
CAGCCCCC | -0.384
AAAATTAC | 0.273
GTTATTAA | 0.262
AATTTAAA | 0.171
GTGCGAGA | 0.0126
ATTTCGAC | -0.0412
GTTAGTCA | 0.33
AGCTACTA | 0.0917
AGTAAATG | 0.0753
AATTTTAT | 0.266
ACTAACAC | 0.125
AAATGTGC | 0.197
ATTATCAC | 0.282
TCATATGA | 0.317
CCGAGCAA | -0.0253
CTCCCATC | 0.0634
CGCTGGTC | -0.307
CAATATGG | -0.00272
CTTATGAA | 0.0398
AAACTAAT | 0.272
AATATTCT | 0.133
AGAACTGC | -0.131
ATTATTTG | 0.197
CTATTTTA | 0.251

Sequence | PBM E-score
ATAATACA | 0.357
TAGAGGCA | -0.0959
CAATATAC | 0.112
CATTTTAC | 0.332
TTCTAAAA | 0.0712
ATGCAGAC | -0.0609
AACGGATT | 0.233
ATTATTCG | 0.274
GATTATAA | 0.244
CCCCAACA | -0.111
TTATAAAA | 0.256
AACCATAA | 0.15
ATATCAGG | -0.0437
TATTACAA | 0.209
CTATCTCA | -0.0511
CTATTCTC | 0.134
GCGTTAGA | 0.0241
AGCGCTTA | 0.0641
CTCGAACC | -0.0728
ATTACTTA | 0.257
CTAATTGA | 0.0727
CTATTACC | -0.0641
AATATCAA | 0.244
ATATAAAT | 0.242
AATCGGGA | 0.0297

Sequence | PBM E-score
GTAGACCA | -0.0918
GAACCCTA | -0.054
GTTATGAA | 0.172
CATTATTC | 0.185
ATCCAGTG | 0.0972
CTAAATAC | 0.0333
ACAAGAAA | 0.268
CATATCAG | 0.064
CACTATAA | -0.00697
GAGGTCTA | -0.165
ACAATCCG | 0.116
GAAAGATC | -0.0498
GAAATACA | 0.0912
GCTTACGA | 0.219
TAGGAGAA | -0.178
CCAATGCC | -0.162
AGCAAAAA | 0.122
CGGAAATC | 0.12
ACATATAC | 0.146
GCATAAGA | 0.0573
CTGCCCAA | -0.122
GAATATTA | 0.263
GAAATATA | 0.248
GCGGAAAA | 0.245
GTAAGCAA | 0.27

Sequence | PBM E-score
AAAGGCAG | -0.0629
ATAATTAC | 0.333
GGTCCCAA | -0.151
ATAAATAT | 0.267
ATTATATC | 0.16
CGTGCACC | -0.0988
CGATATTA | 0.358
AACAATTG | -0.0238
AGTTGTTA | 0.114
ATACAGAT | 0.11
CCTTATTA | 0.33
ACCTGAAG | 0.00792
CTAATTAA | 0.135
CACTGGAC | -0.0821
AGTATATG | 0.157
CACATTAG | -0.0914
TGATAACA | 0.258
GCTGAAAC | -0.0804
AATGTTGC | 0.0681
ATGTAAGC | 0.264
AGTATGTG | 0.203
CGAAGGTA | 0.00763
ATATAGAC | 0.123
AGCGCACG | -0.0432
TCGCAAGA | -0.0427

Sequence | PBM E-score
GCCGTATA | 0.141
AATTTGAT | 0.0887
CGAGTACG | -0.147
ATTATGCA | 0.0948
GCATATGA | 0.214
AATAATAA | 0.308
CATTTATC | 0.198
AATGTAAA | 0.231
GTTATAAC | 0.162
CAAATCCA | 0.151
CGCTCGAG | 0.0723
ACTGAAAC | 0.27
ACTATTAG | 0.136
AAAAACTA | 0.256
ATCGTTTA | 0.135
AATCCGGG | -0.242
AGAACGCC | -0.109
TAGTACTA | 0.0913
CACGGATG | -0.164
CGCACATA | -0.0836
CGCATATA | 0.00761
GCTAATCA | 0.164
CCTGACAG | -0.0186
AGGTTTCA | 0.0131
AATAATCC | 0.109

Sequence | PBM E-score
ACTCGTTC | -0.0576
GATTATGC | 0.0614
GCTGCATA | 0.0463
ACCAGGAG | -0.207
GTCATTAA | 0.3
GAACTCGC | 0.0628
TATCTCAA | 0.256
GAATAATA | 0.292
CCAGCCCG | -0.258
AATATTAA | 0.346
AATCAATT | 0.256
AATGCTCT | -0.0877
TACAGTAA | 0.183
CAAAAATC | 0.051
AATTTCTG | 0.089
ACGAACTC | 0.0654
AGCTTGGC | -0.207
AGTATTAT | 0.1
GAAGAGCA | -0.258
CCCCACTA | -0.135
ATACCATC | 0.119
ACACCAGG | -0.237
CAACCGCG | 0.323
TAAATAAA | 0.282
AATCTGCG | -0.0221

Sequence | PBM E-score
GTACGTCA | 0.267
CAACGGAA | 0.15
CTGTGCCA | -0.119
AAGAAATT | 0.199
AATAGTTG | 0.267
ACCGCGAA | -0.00285
ATTACTCG | 0.23
CCTCGCAC | -0.133
CCATTACA | 0.272
AAAAACGA | 0.256
ATTGAGCA | 0.105
CATGAGTA | 0.0202
CTCTCGGA | 0.00281
AAATAAAA | 0.224
ATTACAGG | 0.268
ATTACAAG | 0.166
CTAGATCC | -0.0756
GTACAAAA | 0.233
AATGTATG | 0.0768
ATTAATAC | 0.201
AATTATGT | 0.164
ACCAGCAG | -0.186
ATTCACAG | 0.0188
CATATGAA | 0.132
CGTATAAA | 0.156

Sequence | PBM E-score
CCATGAGG | -0.0244
AACGCGCA | 0.103
CATCGCTA | 0.0613
ACTACACA | 0.258
CATACTGA | 0.136
CACCTCTA | 0.158
CAATGCTG | -0.114
TTAAACAA | -0.026
GGCCTTAC | -0.144
ATAATCAA | 0.139
AGTGCATC | -0.0272
ATATACAC | 0.171
AAAACTAG | 0.021
ATATACTA | 0.306
TAATAAAA | 0.324
ATTAGTTA | 0.291
GCATGACC | -0.158
AGGAATAA | 0.156
CCGTAATA | 0.201
